# The entries come from a sample that favours the strongest signals as a whole.
# Key:
# Test in all cases: glycan array binding signal (z-score within array); higher = stronger binding
# Conditions in all cases: glycan notation: IUPAC condensed, linker removed; mutation: R343I
# Fuc(a1-2)Gal(b1-4)Glc6S = target: Fuc(a1-2)Gal(b1-4)Glc6S
# How it was run: (§1)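 Negative Z-scores can be read as non-binding. The Z-score is calculated within each array and then averaged across arrays of one protein sequence at different concentrations or buffers and across linkers. Arrays, 3228 in all, were curated from the Consortium for Functional Glycomics database and kept only where the protein sequence was available.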
# Fuc(a1-2)[Gal(a1-3)]Gal = target: Fuc(a1-2)[Gal(a1-3)]Gal
# How it was run: as §1
# [1] = target: Fuc(a1-2)[Gal(a1-3)]Gal(b1-3)GlcNAc
# How it was run: as §1
# [2] = target: Fuc(a1-2)[GalNAc(a1-4)]Gal(b1-4)GlcNAc
# How it was run: as §1
# Fuc(a1-3)GlcNAc = target: Fuc(a1-3)GlcNAc
# How it was run: as §1
# [3] = target: Fuc(a1-3)[Gal(b1-4)]GlcNAc(b1-2)Man(a1-3)[Fuc(a1-3)[Gal(b1-4)]GlcNAc(b1-2)Man(a1-6)]Man(b1-4)GlcNAc(b1-4)GlcNAc
# How it was run: as §1
# [4] = target: Fuc(a1-3)[Gal(b1-4)]GlcNAc(b1-2)Man(a1-6)[Gal(b1-4)GlcNAc(b1-2)Man(a1-3)]Man(b1-4)GlcNAc(b1-4)GlcNAc
# How it was run: as §1
# Gal(a1-2)Gal = target: Gal(a1-2)Gal
# How it was run: as §1
# Gal(a1-3)GalNAc = target: Gal(a1-3)GalNAc
# How it was run: as §1
# Gal(a1-4)GlcNAc = target: Gal(a1-4)GlcNAc
# How it was run: as §1
# [5] = target: Gal(b1-3)[GlcNAc(b1-6)]GalNAc
# How it was run: as §1
# [6] = target: Gal(b1-3)[Neu5Ac(b2-6)]GalNAc
# How it was run: as §1
# [7] = target: Gal(b1-4)GalNAc(a1-3)[Fuc(a1-2)]Gal(b1-4)GlcNAc
# How it was run: as §1
# [8] = target: Gal(b1-4)GlcNAc(b1-6)GalNAc
# How it was run: as §1
# [9] = target: GlcNAc(b1-2)Man(a1-3)[GlcNAc(b1-2)Man(a1-6)]Man(b1-4)GlcNAc(b1-4)GlcNAc
# How it was run: as §1
# GlcNAc(b1-3)Man = target: GlcNAc(b1-3)Man
# How it was run: as §1
# [10] = target: GlcNAc(b1-4)[GlcNAc(b1-6)]GalNAc
# How it was run: as §1
# [11] = target: Man(a1-2)Man(a1-2)Man(a1-3)Man
# How it was run: as §1
# [12] = target: Man(a1-2)Man(a1-3)[Man(a1-2)Man(a1-6)]Man(a1-6)[Man(a1-2)Man(a1-2)Man(a1-3)]Man
# How it was run: as §1
# [13] = target: Man(a1-2)Man(a1-3)[Man(a1-6)]Man(a1-6)[Man(a1-2)Man(a1-3)]Man(b1-4)GlcNAc(b1-4)GlcNAc
# How it was run: as §1
# [14] = target: Man(a1-2)Man(a1-6)[Man(a1-3)]Man(a1-6)[Man(a1-2)Man(a1-2)Man(a1-3)]Man
# How it was run: as §1
# Man(a1-3)[Man(a1-6)]Man = target: Man(a1-3)[Man(a1-6)]Man
# How it was run: as §1
# Man(a1-6)Man = target: Man(a1-6)Man
# How it was run: as §1
# [15] = target: Neu5Ac(a2-3)Gal(b1-3)GlcNAc(b1-3)Gal(b1-3)GlcNAc
# How it was run: as §1
# [16] = target: Neu5Ac(a2-3)Gal(b1-3)GlcNAc6S
# How it was run: as §1
# [17] = target: Neu5Ac(a2-3)Gal(b1-4)GlcNAc(b1-3)Gal(b1-4)GlcNAc
# How it was run: as §1
# [18] = target: Neu5Ac(a2-3)Gal(b1-4)GlcNAc(b1-6)[Neu5Ac(a2-3)Gal(b1-3)]GalNAc
# How it was run: as §1
# Neu5Ac(a2-6)GalNAc = target: Neu5Ac(a2-6)GalNAc
# How it was run: as §1
# [19] = target: Neu5Ac(a2-8)Neu5Ac(a2-3)Gal(b1-4)Glc
# How it was run: as §1
binder,measurement,setting,value
Surfactant Protein D (Human); Neck + Carbohydrate Recognition Domain (NCRD) (Homo sapiens) (protein) MLLFLLSALVLLTQPLGYLEAEMKTYSHRTMPSACTLVMCSSVESGLPGRDRDGREGPRGEKGDPGLPGAAGQAGMPGQAGPVGPKGDNGSVGEPGPKGDTGPSGPPGPPGVPGPAGREGALGKQGNIGPQGKPGPKGEAGPKGEVGAPGMQGSAGARGLAGPKGERGVPGERGVPGNTGAAGSAGAMGPQGSPGARGPPGLKGDKGIPGDKGAKGESGLPDVASLRQQVEALQGQVQHLQAAFSQYKKVELFPNGQSVGEKIFKTAQFVKPFTEAQLLCTQAGGQLASPRSAAENAALQQLVVAKNEAAFLSMTDSKTEGKFTYPTGESLVYSNWAPGEPNDDGGSEDCVEIFTNGKWNDIACGEKRLVVCEF,glycan array binding signal (z-score),Fuc(a1-2)Gal(b1-4)Glc6S,-0.274
same,glycan array binding signal (z-score),Fuc(a1-2)[Gal(a1-3)]Gal,-0.265
same,glycan array binding signal (z-score),[1],-0.272
same,glycan array binding signal (z-score),[2],-0.266
same,glycan array binding signal (z-score),Fuc(a1-3)GlcNAc,5.51
same,glycan array binding signal (z-score),[3],-0.264
same,glycan array binding signal (z-score),[4],-0.272
same,glycan array binding signal (z-score),Gal(a1-2)Gal,-0.275
same,glycan array binding signal (z-score),Gal(a1-3)GalNAc,-0.268
same,glycan array binding signal (z-score),Gal(a1-4)GlcNAc,-0.27
same,glycan array binding signal (z-score),[5],-0.274
same,glycan array binding signal (z-score),[6],-0.276
same,glycan array binding signal (z-score),[7],-0.263
same,glycan array binding signal (z-score),[8],-0.275
same,glycan array binding signal (z-score),[9],5.45
same,glycan array binding signal (z-score),GlcNAc(b1-3)Man,-0.076
same,glycan array binding signal (z-score),[10],-0.05
same,glycan array binding signal (z-score),[11],4.64
same,glycan array binding signal (z-score),[12],4.37
same,glycan array binding signal (z-score),[13],4.08
same,glycan array binding signal (z-score),[14],4.33
same,glycan array binding signal (z-score),Man(a1-3)[Man(a1-6)]Man,0.263
same,glycan array binding signal (z-score),Man(a1-6)Man,-0.261
same,glycan array binding signal (z-score),[15],-0.268
same,glycan array binding signal (z-score),[16],-0.275
same,glycan array binding signal (z-score),[17],-0.278
same,glycan array binding signal (z-score),[18],-0.275
same,glycan array binding signal (z-score),Neu5Ac(a2-6)GalNAc,-0.269
same,glycan array binding signal (z-score),[19],-0.267

# Reference: the supplement of paper PMC8728848
